31 molecules from PubChem BioAssay (NCATS) can be followed below.

Each structure is given as a SMILES string. Inconclusive results are not listed. A number with no mark means an inactive call. The source made the active and inactive calls. Calls come from the whole dose curve.
% is set by controls: 0 for no effect and ±100 for the full control effect; potency is the fitted concentration of half-maximal effect.

Atrial natriuretic peptide receptor 1 (Homo sapiens), sequence (P16066 whole entry, looked up, the tested form may be a part): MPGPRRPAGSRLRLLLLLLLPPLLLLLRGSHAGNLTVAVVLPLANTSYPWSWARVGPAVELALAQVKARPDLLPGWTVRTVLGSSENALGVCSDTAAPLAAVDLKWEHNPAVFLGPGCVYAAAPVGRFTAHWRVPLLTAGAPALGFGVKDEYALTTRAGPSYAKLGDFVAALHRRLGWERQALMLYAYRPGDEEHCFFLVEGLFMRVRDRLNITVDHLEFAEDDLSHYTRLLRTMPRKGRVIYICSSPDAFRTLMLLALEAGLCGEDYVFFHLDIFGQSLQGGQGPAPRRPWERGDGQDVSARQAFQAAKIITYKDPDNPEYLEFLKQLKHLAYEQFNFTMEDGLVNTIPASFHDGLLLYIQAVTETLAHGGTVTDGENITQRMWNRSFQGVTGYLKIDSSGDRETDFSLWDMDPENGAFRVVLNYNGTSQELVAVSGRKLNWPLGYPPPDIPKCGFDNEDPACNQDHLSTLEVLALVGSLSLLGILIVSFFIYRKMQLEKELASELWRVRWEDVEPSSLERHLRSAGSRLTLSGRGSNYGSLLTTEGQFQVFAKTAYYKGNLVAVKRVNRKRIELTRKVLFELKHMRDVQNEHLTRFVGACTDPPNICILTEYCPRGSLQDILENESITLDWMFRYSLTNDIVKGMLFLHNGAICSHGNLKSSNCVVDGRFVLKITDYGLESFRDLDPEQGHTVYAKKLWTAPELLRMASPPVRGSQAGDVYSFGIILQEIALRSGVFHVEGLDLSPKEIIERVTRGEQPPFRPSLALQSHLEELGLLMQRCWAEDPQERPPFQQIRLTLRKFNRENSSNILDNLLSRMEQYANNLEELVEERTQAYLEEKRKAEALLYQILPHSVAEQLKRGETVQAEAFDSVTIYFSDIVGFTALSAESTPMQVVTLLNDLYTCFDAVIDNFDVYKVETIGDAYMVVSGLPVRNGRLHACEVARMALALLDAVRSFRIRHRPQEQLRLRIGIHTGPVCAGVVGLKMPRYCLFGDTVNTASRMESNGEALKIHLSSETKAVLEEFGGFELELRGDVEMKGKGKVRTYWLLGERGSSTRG

The assay has as its target Atrial natriuretic peptide receptor 1 (Homo sapiens) (UniProt P16066). The assay is described as follows: Natriuretic polypeptide receptor (hNpr1) antagonism - Pilot screen (AID 1347049). The following applies: hNpr1 cells, antagonist mode cGMP read-out; series mostly up to 57.5 µM; activity change, negative = inhibition: at the top concentration. The method, then: In order to identify small molecular compounds that inhibit the hNpr1 receptor we developed a high-throughput assay to measure inhibition of the guanylate cyclase activity of the receptor. cGMP production was measured using a circular permutated Firefly luciferase (FLuc) enzyme functionally linked to the cGMP binding domain of human phosphodiesterase 5 (GloSensor technology pGS-40F, (Fan, F. et al. 2008). The cGMP-sensor was expressed in human embryonic kidney 293 (HEK-293) cells and FLuc activity was measured after stimulation with hNrp agonist peptide. hNrp agonists activates the receptor's associated guanylyl cyclase (GC) domain producing cGMP which then binds to the GloSensor resulting in FLuc activation, the enzymatic activity of which can be measured as bioluminescence with addition of luciferin substrate.
F. Fan, B. F. Binkowski, B. L. Butler, P. F. Stecha, M. K. Lewis, K. V. Wood, Novel genetically encoded biosensors using firefly luciferase. ACS Chem Biol 3, 346-351 (2008).
This assay was initially piloted by testing with a small diversity library of compounds with known pharmacological activity.
PROTOCOL TABLES (as described by Inglese J, Shamu CE and Guy RK. 2007)
SEQUENCE No. (e.g., 1, 2, 3, etc.); […] (e.g., Cells, Incubation, Reagent, etc.); VALUE and DESCRIPTION.
1. Cells. Seed 1500 HEK293 cGMP-sensor cells expressing hNpr1 per well in 4uL into Greiner 1536-well white/solid bottom high base, tissue culture-treated plates.
2. Incubation. Incubate plated cells at 37C in 5% CO2, 95% RH overnight.
3. Reagent. Add 1uL per well GloSensor reagent from Promega (2% final concentration) or CO2 independent media vehicle control to respective columns of Greiner 1536-well plates.
4. Incubation. Incubate plated cells at room temperature for 2 h, protect from light.
5. Compounds. Library compounds and A-71915 control added at 23 nL per well, transferred by Pin Tool.
6. Incubation. Incubate plated cells for 30 min. at room temperature, protect from light.
7. Detector. GloSensor baseline pre-read luminescence measured using CCD-based camera (Viewlux).
8. Compound. Add 1uL of hNppA peptide to 0.1 nM final concentration to stimulate hNpr1 or CO2 independent media as vehicle control.
9. Incubation. Incubate treated cells at room temperature for 20 min., protect from light.
10. Detector. GloSensor post-hNppA luminescence measured using CCD-based camera (Viewlux).
NOTES (numbers refer to Sequence numbers above)
1. HEK293 cells expressing hNpr1 and GIP/pGS-40F grown to 85-95% confluence (48-72 h) in T175 culture flasks (CO2 independent media supplemented with 10% FBS, 1% Pen/Strep antibiotics and 1 ug/mL puromycin). Trypsinize and harvest cells from T175 culture flasks and filter through 40 um cell strainer. Cells counted with Invitrogen Countess (30,000,000 - 50,000,000 cells/flask). Cells diluted to a final concentration of 375 cells/uL in CO2 independent media and a Millipore multidrop used to dispense 1500 cells per well (4uL/well) into 9 x 1536-well Greiner White/Solid bottom, high base tissue-culture treated (TC) plates and one Aurora 1536-well Black/Clear bottom, low base, TC plate (for visual inspection of cell health throughout the duration of the assay).
2. Cells incubated overnight at ambient temperature, 24 h. at 37C in 95% RH incubator protected from light, covered with metal lid with gas-exchange holes.
3. Prepare GloSensor Reagent (Promega): Reconstitute GloSensor luciferase substrate by adding 8.2mL Hepes buffer to 250mg substrate, mix well, protect from light and stored at -80C. Prepare a fresh 12% GloSensor solution in CO2 independent supplemented plating media (see above). Mix well and store at ambient temperature, protected from light. 1uL 12% GloSensor Luciferase Reagent added (2% final concentration) to respective columns of 9 x 1536-well Greiner plate with BioRaptr, 1uL CO2 independent plating media added to respective columns as vehicle control with BioRaptr.
4. […]
In the case of `Cc1ncc(CNC(=O)N(CCCl)N=O)c(N)n1`, the “activity change, negative = inhibition” value was 6.05%.
The same measure, in the same setting: as for `CNCC(O)c1ccc(O)cc1` (stereo unspecified), the figure is 1.89%; as for `CC[C@@H](CO)NC(=O)[C@@H]1C=C2c3cccc4c3c(cn4C)C[C@H]2N(C)C1`, 3.31%; as for `COc1ccc(C(CN(C)C)C2(O)CCCCC2)cc1` (stereo unspecified), 2.23%.
Same read-out and setting: the figure for `COC[C@H]1OC(=O)c2coc3c2[C@@]1(C)C1=C(C3=O)C2CCC(=O)[C@@]2(C)C[C@H]1OC(C)=O` (stereo partly specified) is -1.77%; for `NCC1(CC(=O)O)CCCCC1` it is 14.2%; for `COc1ccccc1N1CCNCC1` it is 5.8%.
On the same count and under the same terms, the figure for `N#CC(C#N)=Cc1ccc(O)c(O)c1` is -26.5%.
Turning to `NN=C(N)N`, the Potency entry is “inactive”.
Take `CCCN1CCC[C@@H]2Cc3nc(N)ncc3C[C@H]21`: the “activity change, negative = inhibition” value was 9.79%.
Still for that read-out and setting: the figure for `CC(C)=CCOc1c2occc2cc2ccc(=O)oc12` is 2.18%.
For `C=C(C)[C@H]1Cc2c(ccc3c2O[C@@H]2COc4cc(OC)c(OC)cc4[C@@H]2C3=O)O1`, the Potency was 0.135 µM (active).
For the molecule `CCCN1CCC[C@@H]2Cc3[nH]ncc3C[C@H]21`, the Potency result is “inactive”.
Consider `CC(O)(CS(=O)(=O)c1ccc(F)cc1)C(=O)Nc1ccc(C#N)c(C(F)(F)F)c1` (stereo unspecified), for which the “activity change, negative = inhibition” value is 0.195%.
On the same count and under the same terms, the figure for `CN1C[C@H](CNC(=O)OCc2ccccc2)C[C@@H]2c3cccc4c3c(cn4C)C[C@H]21` is -6.75%; for `NCC(O)c1ccc(O)cc1` (stereo unspecified) it is -1.31%.
As to `CCCC(C)(COC(N)=O)COC(=O)NC(C)C` (stereo unspecified), the “activity change, negative = inhibition” value was -4.66%.
`CC(CCc1ccccc1)NC(C)C(O)c1ccc(O)cc1` (stereo unspecified): the “activity change, negative = inhibition” value was 0.504%.
Consider `Cc1ccc(S(=O)(=O)N[C@@H](CCCCN)C(=O)CCl)cc1`, for which the “activity change, negative = inhibition” value was -2.61%.
Still for that read-out and setting: as for `C[C@@H]1O[C@@H](O[C@H]2C[C@@H](O)[C@]3(CO)[C@H]4[C@H](O)C[C@]5(C)[C@@H](C6=CC(=O)OC6)CC[C@]5(O)[C@@H]4CC[C@]3(O)C2)[C@H](O)[C@H](O)[C@H]1O`, the figure is -8.96%; as for `CC(=O)[C@H]1CC[C@H]2[C@@H]3CC[C@H]4C[C@H](O)CC[C@]4(C)[C@H]3C(=O)C[C@]12C`, 5.09%; as for `CCC1(C2=NCCN2)Cc2ccccc2O1` (stereo unspecified), 0.458%.
Same read-out and setting: as for `C[C@]12CCC(=O)C(O)=C1CC[C@@H]1[C@@H]2CC[C@]2(C)C(=O)CC[C@@H]12`, the figure is 4.5%; as for `Fc1ccc(C(OCCN2CCN(CCCc3ccccc3)CC2)c2ccc(F)cc2)cc1`, -24.5%; as for `O=C1NCN(c2ccccc2)C12CCN(CC1COc3ccccc3O1)CC2` (stereo unspecified), 1.99%.
On the same count and under the same terms, as for `NCC(CC(=O)O)c1ccc(Cl)cc1` (stereo unspecified), the figure is 0.0647%.
With `Cc1cccc(C)c1NC(=O)CN1CCCC1=O`, the “activity change, negative = inhibition” value is 5.59%.
As to `O=c1[nH]c2ccccc2n1CCCN1CCC(n2c(=O)[nH]c3cc(Cl)ccc32)CC1`, the “activity change, negative = inhibition” value was -5%.
The same measure, in the same setting: the figure for `CC[C@@H](CO)NC(=O)[C@@H]1C=C2c3cccc4[nH]cc(c34)C[C@H]2N(C)C1` is 3.02%; for `c1ccc(C2CC2)c(OCC2=NCCN2)c1` it is 5.39%.
`Nc1ccncc1`: the “activity change, negative = inhibition” value is 6.41%.
